# About 2,000 (36%) of roughly 5,500 compounds were called active. Another 18% or so got no clear call; they are omitted. This is one part of the list. Values without a mark were called inactive. Cut-off read from the data, not from the text of the source: active = normalized growth mostly below about 0.91 (no sharp cut-off); inconclusive = no clear call, values can overlap the other calls; inactive = mostly above about 0.92.
# Assay: chemical genetic growth profiling, strain panel (AID 1159580);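 note: tested at 20 µM; growth read once vehicle control cultures reached saturation at 30 °C; 1 = growth at the plate median or of vehicle wells; lower values mean less growth of the strain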
# Conditions: S. cerevisiae deletion strains, growth OD
# [1] = locus YAR019C, strain CDC15, active compounds read low
# [2] = locus YBL105C, strain PKC1, active compounds read low
# [3] = locus YBR135W, strain CKS1, active compounds read low
# [4] = locus YBR136W, strain MEC1, active compounds read low
# [5] = locus YBR160W, strain CDC28, active compounds read low
# [6] = locus YDL017W, strain CDC7, active compounds read low
# [7] = locus YDL028C, strain MPS1, active compounds read low
# [8] = locus YDL101C, strain DUN1, active compounds read low
# [9] = locus YDL108W, strain KIN28, active compounds read low
# [10] = locus YDL132W, strain cdc53, active compounds read low
# [11] = locus YDL214C, strain PRR2, active compounds read low
# [12] = locus YDR052C, strain DBF4, active compounds read low
# [13] = locus YDR054C, strain cdc34, active compounds read low
# [14] = locus YDR226W, strain ADK1, active compounds read low
# [15] = locus YDR477W, strain SNF1, active compounds read low
# [16] = locus YER123W, strain YCK3, active compounds read low
# [17] = locus YER133W, strain GLC7, active compounds read low
# [18] = locus YFL009W, strain cdc4, active compounds read low
# [19] = locus YFL029C, strain CAK1, active compounds read low
# [20] = locus YFR003C, strain YPI1, active compounds read low
# [21] = locus YFR019W, strain FAB1, active compounds read low
# [22] = locus YFR028C, strain CDC14, active compounds read low
# [23] = locus YGR040W, strain KSS1, active compounds read low
# [24] = locus YGR052W, strain FMP48, active compounds read low
# [25] = locus YGR092W, strain DBF2, active compounds read low
# [26] = locus YHR030C, strain SLT2, active compounds read low
# [27] = locus YHR079C, strain IRE1, active compounds read low
# [28] = locus YHR082C, strain KSP1, active compounds read low
# [29] = locus YHR205W, strain SCH9, active compounds read low
# [30] = locus YIL147C, strain SLN1, active compounds read low
# [31] = locus YJL095W, strain BCK1, active compounds read low
# [32] = locus YJL128C, strain PBS2, active compounds read low
# [33] = locus YJL157C, strain FAR1, active compounds read low
# [34] = locus YJR016C, strain ILV3, active compounds read low
# [35] = locus YJR066W, strain TOR1 (second series), active compounds read low
# [36] = locus YJR066W, strain TOR1, active compounds read low
# [37] = locus YKL048C, strain ELM1, active compounds read low
# [38] = locus YKL067W, strain YNK1, active compounds read low
# [39] = locus YKL101W, strain HSL1, active compounds read low
# [40] = locus YKL193C, strain SDS22, active compounds read low
# [41] = locus YKL203C, strain TOR2, active compounds read low
# [42] = locus YLR113W, strain HOG1, active compounds read low
# [43] = locus YLR133W, strain CKI1, active compounds read low
# [44] = locus YLR403W, strain SFP1, active compounds read low
# [45] = locus YML070W, strain DAK1, active compounds read low
# [46] = locus YMR001C, strain CDC5, active compounds read low
# [47] = locus YMR205C, strain PFK2 (second series), active compounds read low
# [48] = locus YMR277W, strain FCP1, active compounds read low
# [49] = locus YNL006W, strain LST8, active compounds read low
# [50] = locus YNL020C, strain ARK1, active compounds read low
# [51] = locus YNL161W, strain CBK1, active compounds read low
# [52] = locus YNL183C, strain NPR1, active compounds read low
# [53] = locus YNL207W, strain RIO2, active compounds read low
# [54] = locus YNL222W, strain SSU72, active compounds read low
# [55] = locus YNL307C, strain MCK1 (second series), active compounds read low
# [56] = locus YOL078W, strain AVO1, active compounds read low
# [57] = locus YOL136C, strain PFK27, active compounds read low
# [58] = locus YOR061W, strain CKA2, active compounds read low
# [59] = locus YOR119C, strain RIO1, active compounds read low
# [60] = locus YOR231W, strain MKK1, active compounds read low
# [61] = locus YOR329C, strain SCD5, active compounds read low
# [62] = locus YPL031C, strain PHO85, active compounds read low
# [63] = locus YPL153C, strain RAD53, active compounds read low
# [64] = locus YPL204W, strain HRR25, active compounds read low
# [65] = locus YPL209C, strain IPL1, active compounds read low
# [66] = locus YPL256C, strain CLN2, active compounds read low
# [67] = locus YPR025C, strain CCL1, active compounds read low
# [68] = locus YPR106W, strain ISR1, active compounds read low
# [69] = locus YPR111W, strain DBF20, active compounds read low
# [70] = strain NNK1, active compounds read low
# [71] = strain TSCII, active compounds read low
smiles,measurement,setting,value
FC(F)(F)c1cccc(NNC(=S)Nc2ccccc2)c1,normalized growth,[1],0.996
same,normalized growth,[2],1
same,normalized growth,[3],1
same,normalized growth,[4],0.999
same,normalized growth,[5],0.997
same,normalized growth,[6],0.998
same,normalized growth,[7],1
same,normalized growth,[8],0.994
same,normalized growth,[9],1.01
same,normalized growth,[10],0.99
same,normalized growth,[11],0.951
same,normalized growth,[12],0.998
same,normalized growth,[13],0.989
same,normalized growth,[14],0.999
same,normalized growth,[15],0.882
same,normalized growth,[16],0.912
same,normalized growth,[17],0.975
same,normalized growth,[18],1
same,normalized growth,[19],1
same,normalized growth,[20],1.01
same,normalized growth,[21],0.974
same,normalized growth,[22],1
same,normalized growth,[23],0.897
same,normalized growth,[24],0.957
same,normalized growth,[25],0.807
same,normalized growth,[26],0.754 (active)
same,normalized growth,[27],0.848
same,normalized growth,[28],0.876
same,normalized growth,[29],0.877
same,normalized growth,[30],0.998
same,normalized growth,[31],0.856
same,normalized growth,[32],0.986
same,normalized growth,[33],0.945
same,normalized growth,[34],0.996
same,normalized growth,[35],0.812
same,normalized growth,[36],0.861
same,normalized growth,[37],0.948
same,normalized growth,[38],0.937
same,normalized growth,[39],0.907
same,normalized growth,[40],1
same,normalized growth,[41],0.968
same,normalized growth,[42],0.764 (active)
same,normalized growth,[43],0.946
same,normalized growth,[44],0.929
same,normalized growth,[45],0.947
same,normalized growth,[46],1.01
same,normalized growth,[47],0.971
same,normalized growth,[48],0.994
same,normalized growth,[49],1
same,normalized growth,[50],0.925
same,normalized growth,[51],0.997
same,normalized growth,[52],0.874
same,normalized growth,[53],0.998
same,normalized growth,[54],0.999
same,normalized growth,[55],0.825
same,normalized growth,[56],0.995
same,normalized growth,[57],0.938
same,normalized growth,[58],0.856
same,normalized growth,[59],0.993
same,normalized growth,[60],0.882
same,normalized growth,[61],0.996
same,normalized growth,[62],0.894
same,normalized growth,[63],0.919
same,normalized growth,[64],0.89
same,normalized growth,[65],0.997
same,normalized growth,[66],0.848 (active)
same,normalized growth,[67],1
same,normalized growth,[68],1.01
same,normalized growth,[69],1
same,normalized growth,[70],0.995
same,normalized growth,[71],1
FC(F)(F)c1cccc(NC(=S)Nc2ccccc2)c1,normalized growth,[1],0.983
same,normalized growth,[2],0.98
same,normalized growth,[3],0.975
same,normalized growth,[4],0.979
same,normalized growth,[5],0.981
same,normalized growth,[6],0.987
same,normalized growth,[7],0.98
same,normalized growth,[8],0.989
same,normalized growth,[9],0.978
same,normalized growth,[10],0.966
same,normalized growth,[11],0.949
same,normalized growth,[12],0.996
same,normalized growth,[13],0.982
same,normalized growth,[14],0.98
same,normalized growth,[15],0.954
same,normalized growth,[16],0.96
same,normalized growth,[17],0.958
same,normalized growth,[18],0.973
same,normalized growth,[19],0.983
same,normalized growth,[20],0.982
same,normalized growth,[21],0.962
same,normalized growth,[22],0.967
same,normalized growth,[23],0.941
same,normalized growth,[24],0.974
same,normalized growth,[25],0.883
same,normalized growth,[26],1
same,normalized growth,[27],1.04
same,normalized growth,[28],1
same,normalized growth,[29],0.951
same,normalized growth,[30],0.977
same,normalized growth,[31],0.882
same,normalized growth,[32],0.959
same,normalized growth,[33],0.941
same,normalized growth,[34],0.968
same,normalized growth,[35],0.897
same,normalized growth,[36],0.989
same,normalized growth,[37],1
same,normalized growth,[38],0.961
same,normalized growth,[39],0.955
same,normalized growth,[40],0.973
same,normalized growth,[41],0.995
same,normalized growth,[42],0.962
same,normalized growth,[43],0.947
same,normalized growth,[44],0.899
same,normalized growth,[45],0.966
same,normalized growth,[46],0.98
same,normalized growth,[47],0.991
same,normalized growth,[48],0.97
same,normalized growth,[49],0.985
same,normalized growth,[50],0.974
same,normalized growth,[51],0.981
same,normalized growth,[52],1
same,normalized growth,[53],0.967
same,normalized growth,[54],0.981
same,normalized growth,[55],0.896
same,normalized growth,[56],0.967
same,normalized growth,[57],0.95
same,normalized growth,[58],0.952
same,normalized growth,[59],1.02
same,normalized growth,[60],0.95
same,normalized growth,[61],0.989
same,normalized growth,[62],0.952
same,normalized growth,[63],0.954
same,normalized growth,[64],0.934
same,normalized growth,[65],0.978
same,normalized growth,[66],1.1
same,normalized growth,[67],0.982
same,normalized growth,[68],0.987
same,normalized growth,[69],0.969
same,normalized growth,[70],0.982
same,normalized growth,[71],0.975
CC(C)(C)C(=O)NC(=S)Nc1cccc(C(F)(F)F)c1,normalized growth,"locus YAL013W, strain DEP1, active compounds read low",0.925 (active)
same,normalized growth,"locus YBR229C, strain ROT2, active compounds read low",0.989
same,normalized growth,[8],0.984
same,normalized growth,"locus YDL134C, strain PPH21, active compounds read low",0.804 (active)
same,normalized growth,"locus YDR150W, strain NUM1, active compounds read low",0.91
same,normalized growth,"locus YEL061C, strain CIN8, active compounds read low",0.944
same,normalized growth,"locus YGR078C, strain PAC10, active compounds read low",0.959
same,normalized growth,"locus YGR229C, strain SMI1, active compounds read low",0.959
same,normalized growth,[26],0.527 (active)
same,normalized growth,"locus YHR087W, strain rtc3, active compounds read low",0.99
same,normalized growth,"locus YJL187C, strain SWE1, active compounds read low",0.987
same,normalized growth,"locus YJR043C, strain POL32, active compounds read low",0.957
same,normalized growth,"locus YJR075W, strain HOC1, active compounds read low",0.977
same,normalized growth,"locus YLR039C, strain RIC1, active compounds read low",0.401 (active)
same,normalized growth,"locus YLR058C, strain SHM2 (second series), active compounds read low",0.966
same,normalized growth,"locus YLR085C, strain ARP6, active compounds read low",0.397 (active)
same,normalized growth,"locus YLR262C, strain YPT6, active compounds read low",0.474 (active)
same,normalized growth,"locus YML094W, strain GIM5, active compounds read low",0.846 (active)
same,normalized growth,"locus YMR219W, strain ESC1, active compounds read low",0.978
same,normalized growth,"locus YMR263W, strain SAP30, active compounds read low",0.953
same,normalized growth,"locus YNL153C, strain GIM3, active compounds read low",0.955
same,normalized growth,"locus YNL298W, strain CLA4 (second series), active compounds read low",0.676 (active)
same,normalized growth,"locus YNL322C, strain KRE1, active compounds read low",0.984
same,normalized growth,"locus YNR030W, strain Alg12, active compounds read low",0.722 (active)
same,normalized growth,"locus YOL006C, strain TOP1, active compounds read low",0.238 (active)
same,normalized growth,"locus YPL055C, strain LGE1, active compounds read low",0.785 (active)
same,normalized growth,"locus YPL241C, strain CIN2, active compounds read low",0.755 (active)
same,normalized growth,"locus YPR135W, strain CTF4, active compounds read low",0.569 (active)

# From PubChem BioAssay AID1159580 (chemical genetic matrix, 2015)
